# Results: PubChem BioAssay (NCI)
# Compounds without any hit were thinned out: in the full panel of roughly 83,000, 20% have a hit.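 In brief: 96-well plates, 48 h treatment, single concentration, percent growth endpoint.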 Activity calls are given as the source filed them.
# Test system: KM12 colon
# Test: NCI-60 one-dose screen, 48 h (100 = growth as untreated, 0 = no growth, -100 = all killed)
# Settings: 10 µM unless noted
# Experimental: Growth inhibition of the KM12 human tumor cell line is measured as a screen for anti-cancer activity. Cells are grown in 96 well plates and exposed to the test compound for 48 hours. Compounds are tested at a single concentration, which is 10^-5 M for most compounds. The reported endpoint is percent growth (GI% or GIPRCNT), where numbers from 0 - 100% represent growth inhibition, and numbers from -100% - 0 represent cell death. For example, a value of 40 represents 60% growth inhibition. A value of 0 means no net growth occurred over the course of the experiment. A value of -40 indicates 40% of cells at the beginning of the experiment died by the end of the experiment. A value of -100 means all cells are dead at the end of the experiment.
# NCI-60 Human Tumor Cell Lines Screen was performed using the standard one-dose NCI protocol, which is described in more detail at https://dtp.cancer.gov/discovery_development/nci-60/default.htm.
# Compounds with GIPRCNT values below 10 were considered active. Activity score was based on GIPRCNT using the following formula: […]
# Score is 0 for GIPRCNT values of 100 or above, 50 for GIPRCNT values of 0, and 100 for GIPRCNT values of -100.
row,Structure (SMILES),growth
1,Cc1ccc(/C=C2\CN(C(=O)C(Cl)Cl)C/C(=C\c3ccc(C)cc3)C2=O)cc1,-65.8% (active)
2,Cc1nc2sc(C(=O)Nc3ccccc3)c(N)c2cc1C(=O)/C=C/c1ccccc1,-42.1% (active)
3,CC(=O)N/C(=C1/OC(C(O)C(O)C(O)CO)CN1C)[P+](c1ccccc1)(c1ccccc1)c1ccccc1 (stereo not given),103% (inactive)
4,CCOC(=O)c1c(NC(=O)c2ccc(OC)cc2)sc2c(CN(C)C)c(O)ccc12,81.8% (inactive)
5,CN1CCN(CCCOC(=O)c2c3c(n4ccccc24)C(=O)c2ncccc2C3=O)CC1,17.5% (inactive)
6,O=C(/C=C\c1ccco1)/C=C/c1ccco1,106% (inactive)
7,c1ccc(CNc2ccc3nc(CCC4CCCCC4)[nH]c3c2)cc1,66.7% (inactive)
8,COc1ccc(C(O)c2cc3c(N)c(C(=O)Nc4cccc(Cl)c4)sc3nc2C)cc1 (stereo not given),9.91% (active)
9,CCOC(=O)c1c(C)nc2c(c1N)CC(=O)N2Cc1cc(OC)c(OC)c(OC)c1,30.1% (inactive)
10,CNC(=O)c1c(NC(=O)c2ccc(C(C)(C)C)cc2)sc2c(CN(C)C)c(O)ccc12,-79.6% (active)
11,CCOC(=O)n1cc(-c2nonc2-c2cn(C)c3ccccc23)c2ccccc21,29.1% (inactive)
12,Cc1c2cnccc2c(C)c2c1c1cc(C3OCCCO3)ccc1n2C,5.75% (active)
13,N#Cc1nc2c(S(=O)(=O)c3ccccc3)c(N)n(Cc3cccnc3)c2nc1C#N,102% (inactive)
14,Cn1c(=O)c2c(c3ccccc31)OC(N)=C(C#N)C21C(=O)c2ccccc2C1=O,95.2% (inactive)
15,Cn1cc(-c2nn3cc(-c4ccccc4)nc3s2)c2ccccc21,41.6% (inactive)
16,CCn1cc(CNc2ccc(C(=O)Nc3cc4cc(OC)c(OC)cc4c(C)n3)cc2)c(C)n1,23% (inactive)
17,O=C1c2cc3c(cc2-c2c1c1ccc(Cl)cc1c(=O)n2C[C@H](O)CO)OCO3,-14.4% (active)
18,COc1ccc2[nH]cc(-c3nc(-c4cn(C)c5ccncc45)cs3)c2c1,-31.8% (active)
19,CCCCSCC(=O)c1ccccc1,98.5% (inactive)
20,N=c1c2c(=N)n3c(nc2nc2n1-c1ccccc1Sc1ccccc1-2)sc1cc(Cl)ccc13,19.9% (inactive)

row,Structure (SMILES),growth
1,COC(=O)c1c2c(n3ccc(C)cc13)C(=O)c1ccccc1C2=O,59.4% (inactive)
2,CCCCCCCCCCCCCCCCOC(=O)c1c(C)[nH]c(/C=C2\N=C(c3ccc[nH]3)C=C2OC)c1C,22.7% (inactive)
3,C=C1C(=O)O[C@H]2[C@H]1CC/C(COC(=O)/C=C\C(=O)NCc1ccc(Cn3c(=O)sn(-c4ccccc4)c3=O)cc1)=C\CC[C@@]1(C)O[C@@H]21,106% (inactive)
4,CCOC(=O)C(=Cc1cccc(C#N)c1)C(=O)OCC,54.8% (inactive)
5,O=C(CSc1nc2ccc([N+](=O)[O-])cc2[nH]1)Nc1cccc([N+](=O)[O-])c1,57.4% (inactive)
6,COc1cc2c(c(OC)c1OC)C(=O)CC(c1cccc(NC(=O)c3ccccc3Br)c1)O2 (stereo not given),103% (inactive)
7,N#Cc1c(NC(=O)c2cccs2)[n+]([O-])c2ccc(Cl)cc2[n+]1[O-],98.6% (inactive)
8,O=C(Nc1ccccc1)c1sc(-c2ccccc2)cc1O,85.1% (inactive)
9,CN1CCN(CCCOc2ccc3ncnc(Nc4ccc(Oc5cccc(F)c5)c(Cl)c4)c3c2)CC1,6.17% (active)
10,C/C(C=O)=C\c1ccc2c(c1)OCO2,110% (inactive)
11,O=C(Nc1ncc(Cc2ccccc2Cl)s1)c1cccs1,29.3% (inactive)
12,N/C(=N\c1nc2ccccc2s1)NC(=NC1CCCCC1)NC1CCCCC1,27.5% (inactive)
13,CCNCc1ccc(O)c2ncccc12,29.2% (inactive)
14,CCOC(=O)c1c(-c2ccccc2)n2c(=O)cc(C)c3c(O)c(O)cc1c32,64.3% (inactive)
15,COc1ccc(Cc2nnc(Nc3nc4ccccc4s3)s2)cc1,102% (inactive)
16,Fc1ccc(CNc2c3ccccc3nc3ccccc23)cc1,28.3% (inactive)
17,CS(=O)(=O)Nc1cc(-c2ccc3ncnc(Nc4ccc5c(cnn5Cc5cccnc5)c4)c3c2)cnc1Cl,82.9% (inactive)
18,CN(C)Cc1ccc(C(=O)Nc2ccc3ncnc(Nc4ccc(Oc5cccc(F)c5)c(Cl)c4)c3c2)cc1,-5.02% (active)
19,C/C(=N\O)C(=O)NCCCCCC(=O)Nc1ccccc1,103% (inactive)
20,COc1cc(OC)cc(C2C(C#N)=C(N)Oc3c2ccc2ccc(O)cc32)c1 (stereo not given),5.84% (active)
